From PubChem BioAssay AID827 (SRMLSC, 2007)
The campaign covered roughly 140,000 compounds. About 1,700 (1.2%) were called active. This excerpt belongs to a sample that is enriched for actives. Unmarked numbers belong to inactive results.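 How the source made its calls: active means viability at or below a set limit, 4 SD under the median of all tested compounds (cut at about 3.7% in these data); inactive means the rest.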

assay: growth suppression of PTEN-null HCT116, primary screen, cell-based, CellTiter-Glo (AID 827); settings: 60 h, at 10 µM, active compounds read low;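 further: PTEN knockout HCT116 line with beta catenin targeted HCT116 as companion control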

SMILES | viability
Cc1ccc(C(=O)NCC2CCCO2)o1 (stereo unspecified) | 101%
COc1cccc(NC(=O)Cc2ccc(C)cc2)c1 | 113%
Cc1ccc2sc(NNC(=O)c3ccc4c(c3)OCCO4)nc2c1C | 68.3%
CCOC(=O)c1c(C)[nH]c2c1-c1ccccc1C(=O)C2=O | 1.66% (active)
CCN(CC)CCOc1ccc2c(c1)C(=NNC(=O)c1ccccn1)c1cc(OCCN(CC)CC)ccc1-2 | 0.61% (active)
CCOC(=O)c1ccc(N/C(=N/S(=O)(=O)c2ccccc2)c2ccccc2)cc1 | 102%
O=C(O)c1ccccc1-c1ccccc1C(=O)Nc1cccc2ccccc12 | 96%
CCOc1ccc(C(=O)NC(=S)Nc2ccc(NC(=O)C(C)C)cc2)cc1[N+](=O)[O-] | 87.9%
c1ccc(-c2cc3c(NCC4COc5ccccc5O4)ncnc3s2)cc1 (stereo unspecified) | 42.1%
COc1ccc(S(=O)(=O)Nc2ccc(O)c(Sc3nc4ccccc4s3)c2)cc1 | 78.8%
COc1ccc(/C(N)=N/OC(=O)CCCc2ccccc2)cc1 | 94.9%
COc1ccc(NC(=O)c2nc(-n3nc(C)cc3C)ccc2Cl)cc1Cl | 72.5%
COc1ccc(C2CC(c3ccccc3)=NN2C(=O)CSc2nccc(=O)[nH]2)cc1 (stereo unspecified) | 101%
O=C(CN1CCN(S(=O)(=O)c2ccc(Br)cc2)CC1)Nc1ccccc1C(=O)c1ccccc1 | 64.5%
O=C(Nc1ccc2ccccc2c1)/C(=C\c1ccc2c(c1)OCO2)NC(=O)c1ccco1 | 95.8%
COc1cccc(CNCCc2c[nH]c3ccccc23)c1OCc1ccccc1F | 1.43% (active)
Cc1cc(C)c2nc(SCCC#N)nc(C)c2c1 | 109%
COc1ccc(NS(=O)(=O)c2ccc(NC(=S)NC(=O)/C=C/c3ccc(C)cc3)cc2)nn1 | 94.4%
CCC(C)NCCOCCOc1ccc(Br)cc1C (stereo unspecified) | 71%
CN(C)S(=O)(=O)c1cc(NC(=O)CN2C(=O)NC3(CCCc4ccccc43)C2=O)ccc1Cl (stereo unspecified) | 59.3%
COc1ccccc1NC(=O)CCCc1c[nH]c2ccccc12 | 92.8%
COc1ccc2nc(NC(=O)[C@@H]3CCCN3C(=O)c3cccs3)sc2c1 | 85.2%
Cc1cc(C(=O)N/N=C/c2cc([N+](=O)[O-])cc(C)c2O)n[nH]1 | 83%

SMILES | viability
CCOc1ccc2nc(Cl)c(C3CC(c4ccccc4)=NN3C(=O)c3cccs3)cc2c1 (stereo unspecified) | 1.17% (active)
CCCN=C1NC(=O)C(CC(=O)NCCc2ccc(OC)c(OC)c2)S1 (stereo unspecified) | 96.5%
COc1ccccc1N1CCN(Cc2nnnn2CCc2ccccc2)CC1 | 104%
O=C(NCCN1CCN(Cc2ccccc2)CC1)c1cc2c(=O)[nH]c3ccccc3c2s1 | 2.62% (active)
O=C(/C(=C/c1cccc(Cl)c1)c1nc2ccccc2[nH]1)c1ccccc1 | 1.59% (active)
CC(C)Nc1nnc(SCC(=O)c2c[nH]c3ccccc23)s1 | 87.3%
Cc1cc(Br)ccc1NC(=O)C1CCCO1 (stereo unspecified) | 97.1%
Cc1nc2ccccc2cc1O | 103%
O=C(NCCOCc1ccc(Cl)cc1)c1ncn[nH]1 | 101%
Cc1[nH]c(=O)c(C(=O)/C=C/c2ccccc2)c2c1CCCC2 | 1.81% (active)
CCc1ccc(-c2nn(-c3ccccc3)cc2CSC(=N)N)cc1 | 1.62% (active)
CCN(CC)c1ccc(S(=O)(=O)N2CCOCC2)cc1NC(=O)CSc1cccc[n+]1[O-] | 93.9%
CCOCCCNC(=O)C(=O)NCCCOCC | 102%
C/C(=N/NC(=O)C1COc2ccccc2O1)c1ccco1 (stereo unspecified) | 96.5%
Cc1ccc(C(=O)/C=C/Nc2ccc(S(=O)(=O)Nc3onc(C)c3C)cc2)cc1 | 92.7%
CCOc1ccc(C(=O)NC(=S)Nc2ccc(N3CCOCC3)c(Cl)c2)cc1[N+](=O)[O-] | 70.2%
COc1cc(NS(=O)(=O)c2ccccc2)ccc1-n1nc(C)cc1C | 94.5%
COc1ccc(C(=O)O/N=C(\N)Cc2ccc(Cl)cc2Cl)cc1OC | 69.4%
O=C(COC(=O)[C@H](Cc1ccccc1)NC(=O)c1cccs1)Nc1cc(F)ccc1F | 91.4%
CCCC(=O)Nc1ccc(C(=O)N/N=C/c2ccc[nH]2)cc1 | 80.1%
O=C(c1cccs1)N1CCN(Cc2ccc3c(c2)OCO3)CC1 | 94.4%
CC(=O)NC(C)c1nc2ccccc2n1Cc1ccccc1F (stereo unspecified) | 102%
Cc1cccc(OCC(=O)NC(=S)Nc2ccccc2N2CCOCC2)c1 | 99.9%
